Results published in PubChem BioAssay.

Each molecule was assayed on XIP peptide (Xip251-270) binding (assay: small-molecule binders of XIP peptide, primary screen, biochemical, small-molecule microarray, fluorescence 635/667 nm, 0.1 µg/mL protein (AID 1182)). Details: fluorescent protein binding, 635 nm, higher = more signal, called active from +8 up or from −8 down.

Composite z-score, inactive:
O=C(O)[C@@H]1[C@@H]2C(=O)N(c3ccccc3)C(=O)[C@@H]2C[C@@H]1Sc1ccccc1 -0.213
CCOC(=O)C1=CC[C@@H](c2ccccc2F)N(S(=O)(=O)c2ccc(C)cc2)[C@H]1c1ccccc1 -0.0895
C=CCN1Cc2ccccc2[C@@H]2OC(c3ccc(OCCCO)cc3)=N[C@]2(CC=C)C1=O 0.887
O=C(NCCN1CCOCC1)[C@@H]1c2ccccc2C(=O)N(C2Cc3ccccc3C2)[C@H]1c1ccc(CO)cc1 1.54
C=CCC(OC(C)=O)[C@@H]1[C@@H](N(Cc2cccc3ccccc23)C(=O)Cc2ccc(OC)cc2)c2cc(OCCCO)ccc2N1C(=O)c1ccc(-c2ccccc2)cc1 (stereo partly specified) 0.377
CC(C)[Si](C#CCCCC#N)(O[C@H](c1ccccc1)c1cn(Cc2ccccc2)nn1)C(C)C 0.206
NCCCCCCNC(=O)[C@@H]1C[C@@H]2C(=O)N[C@@H](CCCCN)C(=O)N2[C@@H]1c1ccc(O)cc1 2.07
CCN(CC)c1ccc(N2CC=CC34O[C@@H]5/C=C\CCCOC(=O)C5[C@H]3C(=O)N(C(C)CO)[C@@H]4C2=O)cc1 (stereo partly specified) -0.322
CC(C)N1C(=O)C[C@@](C(=O)O)(c2ccc([N+](=O)[O-])cc2)[C@H]1c1ccc(CO)cc1 1.04
CN(C)C(=O)[C@@]1(Cc2ccccc2)N=C(c2ccc(OCCCO)cc2)O[C@H]1c1ccccc1 1.66
Cc1ccc(S[C@]2(C(=O)NC(C)C)CC(=O)N(Cc3cc(C(F)(F)F)cc(C(F)(F)F)c3)[C@@H]2c2ccc(CO)cc2)cc1 0.706
COCC(=C=CC[C@H](O)c1ccc(CO)o1)CCO -0.224
CCCCCN1CC=CC23O[C@@H]4/C=C\CCCOC(=O)C4[C@H]2C(=O)N(C(C)CO)[C@@H]3C1=O (stereo partly specified) 0.221
COc1ccc([Si](C)(C)[C@@H]2[C@@H](CCO)O[C@]3(C(=O)N(Cc4cccc(NC(=O)[C@H](C)O)c4)c4ccccc43)[C@H]2C)cc1 0.789
Cc1ccc(S[C@]2(C(=O)NCc3ccccc3)CC(=O)N(C3CCCCC3)[C@@H]2c2ccc(CO)cc2I)cc1 0.2
CC(C)c1ccc(NN2C(C(O)c3ccc(F)cc3)C=CC3C(=O)N(c4ccccc4)C(=O)C32)cc1 (stereo unspecified) 0.344
COC(=O)[C@@]1(Cc2ccccc2)[C@H]2c3cc(C(=O)N4CCCC4)n(CCc4ccccn4)c3C[C@H]2CN1C(=O)c1ccccc1 1.44
CCCN1C(=O)[C@]2(Cc3ccccc31)N=C(c1ccc(OCCCO)cc1)O[C@@H]2c1ccccc1 -0.0074
O=C1[C@H]2C=C(I)[C@H](C[C@@H]2OCCOCCO)[C@@]12CO2 0.0014
CCCCCCc1nc(Cc2cc(OC)c(OC)c(OC)c2)cc2c1[Si](C(C)C)(C(C)C)OC2 0.181
COC(=O)C(CC#Cc1ccc2c(c1)[C@]1(C(=O)N2)[C@H](c2ccc(O)cc2)N2[C@H](c3ccccc3)[C@H](c3ccccc3)OC(=O)[C@H]2[C@@H]1C(=O)NC[C@H](O)c1ccccc1)C(=O)OC 0.646
COCCOC(=O)N1C(=O)[C@@]2(c3cc(C#CC4=CCCCC4)ccc31)[C@H](c1ccccc1OCCO)N1[C@H](c3ccccc3)[C@H](c3ccccc3)OC(=O)[C@H]1[C@@H]2C(=O)N1CCN(c2ncccn2)CC1 0.735
O[C@@H](Cc1ccccc1)[C@@H](/C=C/C1CC1)N(CC#Cc1ccccc1)Cc1ccccc1Br -0.112
COc1cc2c(cc1O)C=[N+](Cc1sc3ccccc3c1Cl)CC2 0.669
COc1ccc(C#Cc2ccc3c(c2)[C@]2(C(=O)N3)[C@H](C(=O)O)[C@H]3C(=O)O[C@H](c4ccccc4)[C@H](c4ccccc4)N3[C@@H]2c2ccc(O)cc2)cc1 1.14
Cn1cccc1C(O)C1C=CC2C(=O)N(c3ccccc3)C(=O)C2N1Nc1ccccc1 (stereo unspecified) 0.622
Cc1ccc(F)cc1S(=O)(=O)N[C@@H]1CCN(Cc2ccc(Br)cc2)C1 -0.238
CC1CC/C=C\[C@H]2OC34C=CCN(Cc5ccccc5)C(=O)[C@H]3N(C(CO)C(C)C)C(=O)[C@@H]4C2C(=O)O1 (stereo partly specified) 0.0855
CCOC(=O)C1=C[C@@H](C(C)C)N(S(=O)(=O)c2ccc(C)cc2)[C@H]1c1ccc(C(F)(F)F)cc1 0.438
COCCCNC(=O)[C@@]1(Sc2ccc(C)cc2)CC(=O)N(C2Cc3ccccc3C2)[C@@H]1c1ccc(CO)cc1 0.33
C[N+](C)(C)CCCC[C@@H]1NC(=O)[C@@H]2C[C@H](C(=O)NCCCCCCN)[C@H](c3cccc(OCCO)c3)N2C1=O 1.52
C=CCC(OC(C)=O)[C@@H]1[C@@H](N(Cc2ccc(-c3ccccc3)cc2)C(=O)c2ccc(-c3ccccc3)cc2)c2cc(OCCCO)ccc2N1C(=O)c1ccc2ccccc2c1 (stereo partly specified) -0.29
CC1CC/C=C\[C@H]2OC34C=CCN(C(C)C)C(=O)[C@H]3N(CCO)C(=O)[C@@H]4C2C(=O)O1 (stereo partly specified) -0.319
CCCNC(=O)[C@@H]1c2ccccc2C(=O)N(Cc2ccc(OC(F)(F)F)cc2)[C@H]1c1ccc(CO)cc1 0.688
CC(C)NC(=O)[C@@]1(C)c2ccccc2C(=O)N(Cc2ccc(OC(F)(F)F)cc2)[C@H]1c1ccc(CO)cc1 0.697
COc1ccc(CCNC(=O)[C@@]2(Cc3ccccc3I)c3ccccc3C(=O)N(C3CCCCC3)[C@H]2c2ccc(CO)cc2)cc1 0.898
